From PubChem
FBW7 activator = activators of human E3 ligase FBW7; AID 1259310; AlphaScreen FBW7–phospho-cyclin E peptide binding, activator screen; Q969H0; 650,000 tested, 0.13% active; normalized activity (activation), % at 26.1 µM; in the data active = normalized activity above about 1.9%;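 note: purified mutant Fbw7 with reduced substrate affinity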
GPR151 ag = activators of human GPR151. AID 1508602. Q8TDV0. activation, % at 11.2 µM. 650,000 tested, 1% active. PathHunter beta-arrestin GPR151 cells, luminescence; in the data active = activation above about 4.9%
MITF primary = inhibitors of human MITF. AlphaScreen MITF homodimerization, bead proximity signal. O75030. inhibition, % at 2.6 µM. 650,000 tested, 0.91% active; in the data active = inhibition above about 50%
Target sequence (O75030 whole entry, looked up): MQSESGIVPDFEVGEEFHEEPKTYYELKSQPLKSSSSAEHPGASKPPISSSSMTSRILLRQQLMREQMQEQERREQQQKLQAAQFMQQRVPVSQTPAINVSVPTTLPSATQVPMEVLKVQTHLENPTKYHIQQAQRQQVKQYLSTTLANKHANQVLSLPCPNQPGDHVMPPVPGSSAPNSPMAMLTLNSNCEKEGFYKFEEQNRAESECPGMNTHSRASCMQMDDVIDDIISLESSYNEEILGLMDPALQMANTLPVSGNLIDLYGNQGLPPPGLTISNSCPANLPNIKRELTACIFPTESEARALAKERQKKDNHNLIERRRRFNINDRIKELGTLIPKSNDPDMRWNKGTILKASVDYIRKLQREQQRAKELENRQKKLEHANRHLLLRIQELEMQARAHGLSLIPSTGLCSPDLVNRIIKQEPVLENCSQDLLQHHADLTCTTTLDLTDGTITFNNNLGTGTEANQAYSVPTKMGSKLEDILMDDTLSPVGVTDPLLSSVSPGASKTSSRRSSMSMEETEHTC
TEAD-YAP inh = TEAD-YAP interaction inhibition | 640,000 tested, 1.4% active | inhibition, % at 9.12 µM | HEK-TIYL cells, TEAD-Gal4/YAP UAS-luciferase luminescence; in the data active = inhibition above about 32%
A number is an active result; i = inactive. This is a sample that favours compounds with a hit; in the whole collection about 3.5% have one here.

SMILES	FBW7 activator	GPR151 ag	MITF primary	TEAD-YAP inh
CC(C)CC1c2[nH]c3ccccc3c2CCN1C(=O)c1csnn1 (configuration not stated)	i	i	i	40
COc1ccc(CNC(=O)CSc2nc3cc(OC)c(OC)cc3cc2C#N)cc1	i	i	i	i
Oc1ccc(/C=N/n2c(-c3ccncc3)n[nH]c2=S)cc1O	i	i	63	i
COc1ccc(-c2nc(NCCN(C(C)C)C(C)C)c3ncn(-c4ccsc4)c3n2)cc1	i	i	i	i
COc1ccccc1-c1noc(-c2cccc(C)c2)n1	i	i	i	i
NC(=S)N/N=C/c1cc([N+](=O)[O-])ccc1O	i	i	100	i
O=C(CSc1nc2ccc(N3CCOCC3)cc2c(=O)n1Cc1ccccc1)Nc1cccc(C(F)(F)F)c1	i	i	i	i
COc1ccccc1NC(=O)CCCc1nc(-c2ccc(C)cc2)no1	i	i	i	i
O=C(Nc1cccc(-c2nc3ccccc3o2)c1)c1cc(=O)c2ccccc2o1	i	i	i	i
COc1ccc(/C=C(/NC(=O)c2ccccc2)C(=O)N/N=C/c2cccc(O)c2)cc1OC	i	i	i	i
O=C(NCc1ccccc1)C(c1cccs1)N(Cc1cccs1)C(=O)c1cnccn1 (configuration not stated)	i	i	i	i
Cn1nc(C(=O)NN)c2ccccc2c1=O	i	i	i	i
COc1ccc2nc3c(cc2c1)c(N)nn3C(=O)c1cc(OC)c(OC)c(OC)c1	i	i	i	62
CCOC(=O)c1cc2c(C(F)(F)F)cc(=O)[nH]c2o1	i	i	i	i
O=[N+]([O-])c1ccc(NC(c2ccccn2)c2ccc3cccnc3c2O)cc1 (configuration not stated)	i	i	i	87
CCCc1[nH]nc2c1C(c1ccc(CC)cc1)C(C#N)=C(N)O2 (configuration not stated)	i	i	i	i
CCOC(=O)C1=C(C)NC2=C(C(=O)CC(C)(C)C2)C1c1cccc(OC)c1O (configuration not stated)	1.9	i	i	i
O=C(Nc1ncc([N+](=O)[O-])s1)c1ccc(Br)cc1F	i	i	i	85
CC(=O)Nc1ccc(Nc2nc(-c3c(C)nc4cc(C)ccn34)cs2)cc1	i	i	i	57
Cc1ccc2cc3c(N)c(C(=O)Nc4nc(C)c(C)s4)sc3nc2c1	i	i	i	i
O=C(NCCc1ccccc1)c1ccc(OC2CCN(C(=O)c3cnsn3)CC2)cc1	i	i	i	i
Cc1nc2ccccn2c1-c1csc(Nc2ccc(S(N)(=O)=O)cc2)n1	i	i	i	i
Clc1cccc(-n2cc(-c3ccccc3)c3c(NCCC4=CCCCC4)ncnc32)c1	i	i	i	i
COc1cc(CC(=O)N2CCC3(CC2)OCc2ccccc2O3)cc(OC)c1OC	i	i	i	38
COc1cc(C(=O)NN=C2CCN(Cc3ccccc3)CC2)cc(OC)c1OC	i	i	i	70
SMILES	FBW7 activator	GPR151 ag	MITF primary	TEAD-YAP inh
O=C(Cc1cccc(F)c1)N1CCC(O)(c2ccccn2)CC1	i	i	i	i
O=C(N/N=C/c1ccc(O)c(O)c1)c1cccc(N/N=C/c2ccc(O)c(O)c2)c1	i	i	105	i
CN1CCN(C/C=C/c2ccc(N(C)C)cc2)CC1	i	i	68	i
NC(=O)c1ccsc1NC(=O)/C=C/c1ccccc1	i	i	i	80.7
Oc1c(Cl)cc(Cl)cc1/C=N/Nc1nc2ccccc2[nH]1	i	i	i	60.7
O=C(CSc1ccc(-c2ccc(-n3ccnc3)cc2)nn1)N1CCc2ccccc21	2.3	i	i	i
CCOc1ccc(CN2CCN(c3ccccn3)CC2)cc1	i	i	i	i
CC(C)(O)C(=O)/C=C/c1cccc([N+](=O)[O-])c1	i	i	i	48
CN(C)c1ccc(-c2ccc(OC3CCNCC3)cc2)cn1	i	i	i	57.1
Cc1cccc(NC(=O)CC(C)(C)C)c1C	i	i	i	i
Cc1ccsc1/C=N/Nc1ccc(C(=O)O)cc1	i	i	i	49
CC(=O)c1ccc(S(=O)(=O)N(C)C)cc1	i	i	i	i
COCc1cc(CN2CCOCC2)c(O)c2ncccc12	i	i	89.8	i
Cn1cnc(-c2ccc3cnc(Nc4ccc(-n5cnc(N6CCOCC6)n5)cc4)nc3c2)n1	i	i	i	i
O=C(/C=C/Nc1ccccc1F)c1cccs1	i	i	i	38
COc1ccc(CN2CCN(Cc3ccccc3Br)CC2)cc1OC	i	i	i	i
CCOc1ccccc1NC(=O)CN1C(=O)C2(SCC(=O)N2c2cccc(C)c2)c2ccccc21 (configuration not stated)	i	i	i	i
CCSc1nc2c(c(=O)[nH]c(=O)n2C)n1CCc1ccc(OC)cc1	i	i	i	42.6
CC(C)C(=O)Nc1ccc(-c2nc3cccnc3s2)cc1	i	i	i	87.4
O=C(NNC(=S)NC(=O)C(c1ccccc1)c1ccccc1)c1ccccc1O	i	i	i	86
CCCNc1nc(N2CCCC(C(=O)N(CC)CC)C2)nc2c1ncn2-c1ccsc1 (configuration not stated)	i	i	i	36.6
COC1CCN(c2ncn(-c3ccc(Nc4nccc(-c5cc(F)cc(N(C)C)c5)n4)cc3)n2)CC1	i	i	i	i
O=C(Nc1ncc(Cc2ccc(F)cc2)s1)c1ccc(Br)cc1	i	i	i	38
COc1ccc(OC)c(C2C=C(c3cccc(Br)c3)Nc3ncnn32)c1 (configuration not stated)	i	i	i	i
Cn1c(NC(=O)c2ccc(Cl)c([N+](=O)[O-])c2)nc2ccccc21	i	i	i	i
SMILES	FBW7 activator	GPR151 ag	MITF primary	TEAD-YAP inh
Oc1cccc(Nc2nc(N3CCOCC3)c3ccccc3n2)c1	i	i	i	i
COc1ccc(CN2CCN(S(=O)(=O)c3ccccc3[N+](=O)[O-])CC2)cc1	i	i	i	i
c1cncc(CCNc2ccc3ncc(-c4ccc5ccccc5c4)n3n2)c1	i	i	i	i
Nc1ccc2nc(-c3ccc(O)cc3)sc2c1	i	i	i	76
CC1CC(C)CN(c2ncnc3c2cnn3-c2ccc(Cl)cc2)C1 (configuration not stated)	i	i	i	34
COc1cc(-c2nc3cnccn3c2NC2CCCC2)cc(OC)c1OC	i	i	i	32
Cc1ccc([N+](=O)[O-])c(OCCCN2CCN(Cc3ccccc3)CC2)c1	i	i	i	i
COc1ccc(Cl)cc1NS(=O)(=O)c1ccc(C)cc1OC	i	i	i	52
CCOC(=O)c1ccc(NC(=O)c2ccc(C)c(S(=O)(=O)N3CCOCC3)c2)cc1	i	i	i	37
O=C(NCCCc1ccncc1)C1CC12CCN(CC1CC=CCC1)CC2 (configuration not stated)	i	i	i	i
S=c1[nH]nc(-c2ccc3ncccc3c2)n1-c1ccccc1	i	i	i	i
